Reference: the supplement of paper PMC13380429

Test system: Vero E6 infected with SARS-CoV-2
Test: inhibition of SARS-CoV-2 cytopathic effect; higher = more antiviral protection, active = above 15
Conditions: 48 h

Measured: inhibition of SARS-CoV-2 cytopathic effect

Clc1ccc(COC(Cn2ccnc2)c2ccc(Cl)cc2Cl)cc1 (stereo not given) [econazole]
inactive: 1 nM 1.49% | 8.33 nM 1.04% | 100 nM 0.94% | 833.33 nM 3.08% | 10000 nM -1.91%

COC(=O)C1=CO[C@@H](O[C@@H]2O[C@H](CO)[C@@H](O)[C@H](O)[C@H]2O)[C@@H]2C(CO)=CC[C@H]12 [geniposide]
inactive: 1 nM -1.56% | 8.33 nM -1.45% | 100 nM -10.1% | 833.33 nM -17% | 10000 nM -18.6%

Nc1ccc(O)c(C(=O)O)c1 [mesalazine]
inactive: 1 nM 1.06% | 8.33 nM -2.08% | 100 nM 1.03% | 833.33 nM -1.05% | 10000 nM -2.08%

NS(=O)(=O)c1cc2c(cc1Cl)NC(C1CC3C=CC1C3)NS2(=O)=O (stereo not given) [cyclothiazide]
inactive: 1 nM 2.43% | 8.33 nM 0.31% | 100 nM 3.55% | 833.33 nM -0.08% | 10000 nM -1.44%

O[C@H]([C@H](O)[C@@H]1CO1)[C@H]1CO1 [dianhydrogalactitol]
inactive: 1 nM -0.61% | 8.33 nM -1.52% | 100 nM -3.41% | 833.33 nM 0.41% | 10000 nM 2.5%

CC[C@]1(O)C[C@@H]2CN(CCc3c([nH]c4ccccc34)[C@@](C(=O)OC)(c3cc4c(cc3OC)N(C)[C@H]3[C@@](O)(C(=O)OC)[C@H](OC(C)=O)[C@]5(CC)C=CCN6CC[C@]43[C@@H]65)C2)C1 [Vinblastine (sulfate)]
inactive: 1 nM -0.48% | 8.33 nM 1.74% | 100 nM -0.03% | 833.33 nM 0.75% | 10000 nM -0.15%

COc1cc2c(c(OC)c1OC)-c1c(cc3c(c1OC)OCO3)CC(C)C(C)C2 (stereo not given) [schisandrin-B]
inactive: 1 nM -1.41% | 8.33 nM -0.34% | 100 nM -0.03% | 833.33 nM -1.73% | 10000 nM -1.42%

Cn1nnc2c(C(N)=O)ncn2c1=O [temozolomide]
inactive: 1 nM 0.73% | 8.33 nM -1.46% | 100 nM -0.92% | 833.33 nM -0.44% | 10000 nM -1.79%

CC(C)(O)CC[C@@H](O)[C@](C)(O)[C@H]1CC[C@@]2(O)C3=CC(=O)[C@@H]4C[C@@H](O)[C@@H](O)C[C@]4(C)[C@H]3CC[C@]12C [20-hydroxyecdysone]
inactive: 1 nM -3.9% | 8.33 nM -2.28% | 100 nM -3.43% | 833.33 nM 0.03% | 10000 nM 1.01%

CC(=O)C1=C(O)[C@@H]2[C@H]3c4c[nH]c5cccc(c45)C[C@H]3C(C)(C)N2C1=O [cyclopiazonic-acid]
inactive: 1 nM 0.48% | 8.33 nM 0.86% | 100 nM 2% | 833.33 nM -0.85% | 10000 nM 14.2%

CC(C)(C)NS(=O)(=O)c1cncc(-c2cc(F)c3nc(N)nn3c2)c1
inactive: 1 nM 3.23% | 8.33 nM 2.61% | 100 nM -1.19% | 833.33 nM 0.27% | 10000 nM 0.39%

Cc1cccc(C)c1NC(=O)CN1CCN(CCCC(c2ccc(F)cc2)c2ccc(F)cc2)CC1 [lidoflazine]
inactive: 1 nM -2.3% | 8.33 nM 0.7% | 100 nM 0.47% | 833.33 nM -1.87% | 10000 nM -10.2%

c1ccc(C(NCc2cccnc2)(c2ccccc2)c2ccccc2)cc1
inactive: 1 nM 1.69% | 8.33 nM 4.02% | 100 nM 1% | 833.33 nM 1.58% | 10000 nM 2.26%

COc1cc2c(cc1C(F)(F)F)N(C(=O)Nc1cc(F)cc(-c3cccnc3)c1)CC2
inactive: 1 nM 1.91% | 8.33 nM 2.35% | 100 nM 0.87% | 833.33 nM 2.32% | 10000 nM 2.45%

CCCCN1CCC(CCC(=O)c2cc(Cl)c(N)cc2OC)CC1
inactive: 1 nM -0.14% | 8.33 nM -0.19% | 100 nM -0.31% | 833.33 nM -1.87% | 10000 nM -3.77%

O=C(O)[C@]1(Cc2cccc(Nc3nccs3)n2)CC[C@@H](Oc2cccc(Cl)c2F)CC1
inactive: 1 nM 0.11% | 8.33 nM -0.24% | 100 nM -0.82% | 833.33 nM -6.57% | 10000 nM -5.28%

CCc1ccc(/C=C2/SC(=S)NC2=O)cc1
inactive: 1 nM -2.34% | 8.33 nM -6.5% | 100 nM -4.03% | 833.33 nM 3.21% | 10000 nM 1.11%

CN(Cc1cc(Br)cc(Br)c1N)C1CCCCC1 [bromhexine]
inactive: 1 nM 0.85% | 8.33 nM 0.02% | 100 nM 2.7% | 833.33 nM 3.11% | 10000 nM 11.6%

Oc1c(I)cc(I)c2cccnc12 [iodoquinol]
inactive: 1 nM -0.28% | 8.33 nM 2.09% | 100 nM -1.12% | 833.33 nM 1.46% | 10000 nM 0.59%

O=C(O)[C@H]1CN(C/C=C/P(=O)(O)O)CCN1 [midafotel]
inactive: 1 nM -2.43% | 8.33 nM -0.69% | 100 nM 0.17% | 833.33 nM 1.03% | 10000 nM 3.52%

CCCC[C@@]1(C2CCCC2)Cc2cc(OCCCC(=O)O)c(Cl)c(Cl)c2C1=O
inactive: 1 nM 2.56% | 8.33 nM 0.21% | 100 nM 0.81% | 833.33 nM 2.21% | 10000 nM 2.61%

CCCOc1ccc2c(c1)CC[C@@H]1[C@@H]2CC[C@]2(C)[C@@H](OC)CC[C@@H]12 [promestriene]
inactive: 1 nM -1.76% | 8.33 nM -1.33% | 100 nM -0.65% | 833.33 nM -2.33% | 10000 nM -2.79%

CCC/N=C1\S/C(=C\c2ccc(OC[C@H](O)CO)c(Cl)c2)C(=O)N1c1ccccc1C [ponesimod]
inactive: 1 nM -1.82% | 8.33 nM -0.6% | 100 nM -2.77% | 833.33 nM -2.51% | 10000 nM -0.58%

COc1cc2c(cc1OC)-c1c/c(=N\c3c(C)cc(C)cc3C)n(C)c(=O)n1CC2 [trequinsin]
inactive: 1 nM 1.9% | 8.33 nM 2.01% | 100 nM -0.55% | 833.33 nM 3.41% | 10000 nM 6.34%

CC(C)c1c2cc(-c3ccnc(N[C@H]4CC[C@H](NC5CCOCC5)CC4)n3)ccc2nn1C
inactive: 1 nM -0.19% | 8.33 nM -1.61% | 100 nM -2.09% | 833.33 nM -20.8% | 10000 nM -0.88%

Cn1cc(-c2cnc3ccc4ccc(CS(=O)(=O)NCc5ccccn5)cc4c(=O)c3c2)cn1
inactive: 1 nM 1.02% | 8.33 nM 0.57% | 100 nM 1.94% | 833.33 nM 3.38% | 10000 nM 1.59%

C[C@]1(O)C[C@@H](c2nc(-c3ccc4ccc(-c5ccccc5)nc4c3)c3c(N)nccn32)C1 [linsitinib]
inactive: 1 nM 1.22% | 8.33 nM -0.2% | 100 nM -1.12% | 833.33 nM 0.58% | 10000 nM 1.2%

O=C(O)[C@H](Cc1ccccc1)NCc1ccc(Cl)cc1
inactive: 1 nM 0.28% | 8.33 nM -1.27% | 100 nM -0.99% | 833.33 nM 1.08% | 10000 nM 0.65%

O=C(NO)C1(CS(=O)(=O)c2ccc(Oc3ccc(Cl)cc3)cc2)CCOCC1
inactive: 1 nM -0.75% | 8.33 nM -2.34% | 100 nM 0.31% | 833.33 nM -0.91% | 10000 nM -11.7%

CC(C(=O)O)c1cccc(C(=O)c2ccccc2)c1 (stereo not given) [ketoprofen]
inactive: 1 nM -0.91% | 8.33 nM -0.62% | 100 nM -0.91% | 833.33 nM -0.03% | 10000 nM -0.97%

CCc1cnn2c(NCc3ccc[n+]([O-])c3)cc(N3CCCC[C@H]3CCO)nc12 [dinaciclib]
inactive: 1 nM 1.49% | 8.33 nM -1.48% | 100 nM -3.71% | 833.33 nM -9.46% | 10000 nM -8.75%

CN1CCN(c2ccc3nc(-c4c(N)c5c(F)cccc5[nH]c4=O)[nH]c3c2)CC1 [dovitinib]
inactive: 1 nM 1.8% | 8.33 nM 0.97% | 100 nM 0.34% | 833.33 nM -1.8% | 10000 nM -0.5%

Cn1c(-c2ccccc2)nnc1S(C)(=O)=O
inactive: 1 nM 2.45% | 8.33 nM -0.41% | 100 nM 0.33% | 833.33 nM -0.57% | 10000 nM 2.92%

CCN(CC)Cc1nccn1-c1ccc([N+](=O)[O-])cc1C(=O)c1ccccc1Cl [nizofenone]
inactive: 1 nM -1.17% | 8.33 nM 0.76% | 100 nM -0.2% | 833.33 nM 0.15% | 10000 nM 1.83%

CC1(C)OC[C@H](NC(=O)Nc2ccc(Br)cc2Br)[C@H](c2ccccc2)O1
inactive: 1 nM -1.15% | 8.33 nM 0.87% | 100 nM -2.04% | 833.33 nM -3.68% | 10000 nM -5.84%

COc1ccccc1C(=O)Nc1cccc(NC(=O)c2cccc(C)c2)c1
inactive: 1 nM 1.89% | 8.33 nM 2.12% | 100 nM 2.82% | 833.33 nM 0.39% | 10000 nM 1.77%

CC(C)(C)c1cc(C=C(C#N)C#N)cc(Br)c1O
inactive: 1 nM 0.94% | 8.33 nM -0.19% | 100 nM 0.29% | 833.33 nM -1.48% | 10000 nM 4.93%

O=C(O)c1cc2ccccc2s1
inactive: 1 nM -0.94% | 8.33 nM -1.01% | 100 nM -0.94% | 833.33 nM -0.45% | 10000 nM 0.62%

CNC(=O)c1cccc(-c2ccc3c(N4CCOC[C@@H]4C)nc(N4CCOC[C@@H]4C)nc3n2)c1
inactive: 1 nM 0.89% | 8.33 nM -1.74% | 100 nM -1.86% | 833.33 nM 0.43% | 10000 nM -2.51%

CCCN(CCC)S(=O)(=O)c1ccc(C(=O)O)cc1 [probenecid]
inactive: 1 nM -0.75% | 8.33 nM -2.02% | 100 nM -2.27% | 833.33 nM -2.63% | 10000 nM -2.19%
